CHX counter: affects cycloheximide protein synthesis inhibition readout, counter-screen | cell reporter, cycloheximide protein synthesis inhibition counterscreen | max response, % | 12% of 300,000 active; in the data active = max response mostly above about 13%, no sharp cut-off; inactive = mostly below about 14%; note: read at 38.3 µM for the half of the compounds with a filed dose; 0% is about no effect
Pf growth 96h: P. falciparum growth inhibition at 96 hours | Potency, µM (highest dose often 28.7 µM), for the others: top-dose activity change, negative = inhibition, most hits filed as inhibitors | 6.9% of 320,000 active | P. falciparum luciferase reporter growth, 96 h; note: potency is the fitted concentration of half-maximal effect; % is set by controls: 0 for no effect and ±100 for the full control effect
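Parasite growth measured via integrated firefly luciferase reporter in P. falciparum. Infected erythrocytes at 2% hematocrit, 0.05% parasitemia final were treated 96 hours at 37 C under 5% CO2, and luminescence was read.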
AMA1-RON2 inh: inhibitors of Plasmodium falciparum AMA1-RON2 interaction | 0.2% of 360,000 active | Potency, µM (titrated, usually from 58.2 µM), for the others: top-dose activity change, negative = inhibition, hits mostly inhibitors | AlphaScreen AMA1-biotinylated RON2 peptide binding | AID 720542;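 note: potency is the fitted concentration of half-maximal effect; 0% = vehicle wells and -100% = peptide control; nearly all actives have a fitted effect of over 45% in size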
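AMA1 (3D7) with his tag at 25 nM final met compounds first, then biotinylated RON2 peptide at 25 nM; detection used donor plus acceptor beads, 10 µg/mL apiece, read by AlphaScreen after 30 min at room temperature.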
HCV inhibitor: blocks hepatitis C virus. Huh7.5.1 HCVcc-Cre infection, luciferase reporter, 44 h. Potency, µM (series often up to 41.8 µM), for inactives: top-dose activity change, negative = inhibition, most hits filed as inhibitors. 3.4% of 340,000 active; note: potency is the fitted concentration of half-maximal effect; % is set by controls: 0 for no effect and ±100 for the full control effect
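Seed cells (1,000/well) for 4 h; treat with compound and infect with HCVcc-Cre, moi about 0.5. Incubate 44 h, then detect luciferase activity.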
Pf growth 48h: P. falciparum growth inhibition at 48 hours (one generation); AID 504832; Potency, µM (highest dose often 28.7 µM), for inactives: top-dose activity change, negative = inhibition, usual class: inhibitors; P. falciparum luciferase growth in erythrocytes, 48 h; 5.9% of 310,000 active; note: potency is the fitted concentration of half-maximal effect; % is set by controls: 0 for no effect and ±100 for the full control effect
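Firefly luciferase activity from engineered P. falciparum reports growth; inhibitors lower the luminescent signal. Cultures contained 2% hematocrit erythrocytes at 0.1% final parasitemia.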
Shiga toxin inh: blocks Shiga toxin action in Vero cells. Vero cells, Shiga toxin protein synthesis inhibition reporter. inhibition, % at 38.7 µM. 9.2% of 290,000 active. AID 2315; in the data active = inhibition mostly above about 28%, no sharp cut-off; inactive = mostly below about 43%; note: 0% is about no effect
* hit, by the source's call; ? = inconclusive; . = not tested or not shown; + = active, no number. Sampled rows, rich in hits. Any-hit rate of the full collection: about 21%. Unless noted, calls come from the whole dose curve; as a rule, active = well fitted curve in the direction sought with a large enough effect; inconclusive = small, poorly fitted or top-dose-only effect, or another doubt; inactive = no such curve, though single readings can be large; an effect the other way counts as inactive or inconclusive.

SMILES	CHX counter	Pf growth 96h	AMA1-RON2 inh	HCV inhibitor	Pf growth 48h	Shiga toxin inh
O=C(C1=C(O)C(=O)N(CC2CCCO2)C1c1cccc(Cl)c1)c1ccco1 (stereo unspecified)	-1.8	34.1%	0.0%	20.1%	27.0%	-4.4
CC(=O)Nc1ccc(NC(=O)C(C)OC(=O)CNS(=O)(=O)c2ccc(Br)cc2Cl)cc1 (stereo unspecified)	-3.2	25.9%	3.5%	-0.6%	18.2%	-8.4
C[C@H](NCc1ccccc1)c1ccccc1	-10.7	.	.	.	.	-9.7
CCOc1ccc(S(=O)(=O)N2CCC(C(=O)OC(C)C(=O)NC3CCCCC3C)CC2)cc1 (stereo unspecified)	.	13.1µM*	13.9%	2.4%	8.28µM*	.
C[C@@H]1CN([C@H](C)CO)C(=O)CCCn2nncc2CO[C@H]1CN(C)S(=O)(=O)c1cccc(C#N)c1	.	.	7.9%	.	.	.
O=C(/C=C/c1ccc(-c2ccccc2)cc1)NCc1cccnc1	28.0*	?	-6.1%	-11.8%	29.3%	.
CCN1CCN(Cc2nc3cc(NC(=O)COc4ccc([N+](=O)[O-])cc4)ccc3n2C)CC1	-3.4	?	13.1%	-16.9%	?	12.5
CCc1ccc(C(=O)Nc2cc(S(=O)(=O)N3CCOCC3)ccc2N2CCOCC2)cc1	.	.	-2.7%	-0.4%	.	.
CC(C)(C)c1ccc(C(=O)NNc2cc(N3CCOCC3)nc(N3CCOCC3)n2)cc1	0.8	-20.2%	11.9%	?	11.7µM*	9.5
CC(C)(C)NCc1cc(Cl)ccc1OCc1cccs1	-4.3	9.28µM*	13.9%	?	?	-3.2
COc1ccccc1N1CCN(/N=C/c2cccc(OC)c2OC)CC1	15.3*	18.9%	-28.5%	-12.7%	13.9%	61.3*
O=C(CSc1nnc2ccc(-c3ccccn3)nn12)Nc1ccccc1	.	-1.1%	23.3%	-28.4%	4.9%	.
O=C(NNc1ccc(Cl)cc1)C1CCC1	1.0	?	1.8%	20.7%	?	-7.6
CCOc1ccc(CN2CCN(CC(O)Cn3c4ccccc4c4ccccc43)CC2)cc1 (stereo unspecified)	-6.4	?	10.7%	17.7%	2.08µM*	-14.5
COc1ccc(C2=NOC(C(=O)Nc3cc(Br)ccc3O)C2)cc1OC (stereo unspecified)	-2.5	1.8%	-6.5%	0.7%	14.7µM*	-3.2
C=CCSc1cc(C)nc2c(-c3ccccc3)cnn12	62.5*	-45.8%	80.9%	?	286.2%	80.4*
CCN(CC(=O)NCc1ccco1)S(=O)(=O)c1ccc(OC)cc1	.	-2.6%	-1.7%	-3.8%	?	.
O=C(Nc1ccc2c(c1)OCO2)C(=O)c1c[nH]c2ccccc12	27.6*	-1.8%	-3.3%	0.2%	161.0%	72.1*
O=C(CSc1ccc(-c2ccco2)nn1)Nc1ccc(F)cc1F	0.5	-3.2%	-3.1%	?	1.3%	32.6
CCOC(=O)/C=C/C(=O)OCC(=O)Nc1c(Cl)cccc1Cl	10.7	-28.7%	-25.8%	4.8%	13.1µM*	6.6
CC1CC2(CCCC2)Nc2ccc(F)cc21 (stereo unspecified)	-6.6	2.5%	-9.9%	12.0%	-6.3%	26.2
CCCCNCC(=O)Nc1sc(C)c(C)c1C(=O)OCC	9.5	-27.1%	49.1%	11.2µM*	-13.7%	23.1
CN(C)c1ccc(-c2nnc(SCC3CCCO3)n2C)cc1 (stereo unspecified)	44.2*	-17.4%	23.3%	-14.2%	43.7%	80.3*
Cn1cccc1-c1cc(C(=O)N/N=C/C=C/c2ccccc2)[nH]n1	-1.8	?	20.8%	?	?	-6.1
CN(CC(=O)Nc1ccc(Cl)cc1)C(=O)CNC(=O)c1cccs1	.	-15.8%	6.5%	?	-25.2%	.
SMILES	CHX counter	Pf growth 96h	AMA1-RON2 inh	HCV inhibitor	Pf growth 48h	Shiga toxin inh
COc1ccc(CNC(=O)CC(C)CC2=NS(=O)(=O)c3ccccc3N2)cc1 (stereo unspecified)	0.6	3.6%	0.2%	-5.5%	-3.4%	-4.5
Cc1nn(-c2ccccc2)cc1/C=N/NC(N)=S	13.0	?	63.2%	-8.5%	?	39.6*
CCCCC(CC)CNC(=O)c1ccc2c(=O)n(CCOC)c(=O)[nH]c2c1 (stereo unspecified)	-6.7	.	.	.	.	2.5
CN1CCN(C(=O)c2cc3ccccc3cc2O)CC1	.	-23.2%	-0.6%	13.6%	?	.
NNC(=O)c1ccc(COc2cccc3ccccc23)o1	7.9	23.8%	73.4%	6.6%	-18.8%	22.2
COc1ccc(OC)c(C2=NOC(C(=O)Nc3cccc(C(C)=O)c3)C2)c1 (stereo unspecified)	-2.8	9.28µM*	-5.8%	-26.1%	20.3%	-7.2
CC(C)(C)c1nc(CN2CCOCC2)cc(CN2CCOCC2)c1O	-2.5	?	?	9.0%	.	4.1
N#Cc1c(SCC(=O)Nc2nccs2)nc2c(c1-c1ccco1)CCCC2	17.0*	0.7%	4.3%	?	20.0%	3.8
COc1ccc(OC)c(NC(=O)C(=O)NNC(=O)COc2ccc(Br)cc2C)c1	1.3	78.8%	105.4%	?	28.8%	-15.5
Cc1cc2c(NCc3ccccc3)ncnc2s1	3.2	3.3%	0.9%	7.94µM*	?	.
Cc1ccc(NS(=O)(=O)c2ccc3c(c2)NC(=O)CCS3)c(C)c1	-2.7	10.4µM*	-5.6%	-12.4%	2.62µM*	-3.5
COc1ccc(Cl)cc1NCC(=O)Nc1ccc(OC)c(S(=O)(=O)N2CCCCC2)c1	.	?	-18.0%	?	9.28µM*	.
COc1ccccc1OCCC(=O)OCC(=O)c1[nH]c(C)c(C(C)=O)c1C	8.8	18.6%	-8.7%	-4.4%	-12.6%	-11.7
CCOc1ccccc1-c1ccc(C(=O)O)s1	44.1*	.	.	.	.	+
COCCNC(=O)C1(C)CCCN(C(=O)c2cccc(Cl)c2)C1 (stereo unspecified)	.	.	-4.9%	.	.	.
CN(C)CCSc1nc(-c2ccccc2)nc2c1CCC2	1.7	?	0.0%	-6.7%	-22.3%	-12.4
Nc1cc(-c2cccc(F)c2)nn1S(=O)(=O)c1cccc2nsnc12	-0.9	1.65µM*	-2.8%	-3.2%	-16.7%	-5.1
CCCCn1c(-c2csc3c2CCC(C)C3)n[nH]c1=S (stereo unspecified)	-2.7	-33.5%	11.1%	?	0.928µM*	-10.6
